Laboratory results taken from PubChem BioAssay AID1565 (Sanford-Burnham Center for Chemical Genomics, 2009).
Among all 290,000 compounds or so, about 3,200 (1.1%) were called active. No stated cut-off is given here; in the data, active means inhibition above about 60%; inactive means the rest. This excerpt belongs to a sample that is enriched for actives.

target: Phosphoethanolamine/phosphocholine phosphatase (Homo sapiens) (UniProt Q8TCT1); experiment: PubChem AID 1565; settings: recombinant PHOSPHO1, absorbance phosphatase assay; at 13.3 µM; stronger effect = higher value
Sequence (Q8TCT1 whole entry, looked up): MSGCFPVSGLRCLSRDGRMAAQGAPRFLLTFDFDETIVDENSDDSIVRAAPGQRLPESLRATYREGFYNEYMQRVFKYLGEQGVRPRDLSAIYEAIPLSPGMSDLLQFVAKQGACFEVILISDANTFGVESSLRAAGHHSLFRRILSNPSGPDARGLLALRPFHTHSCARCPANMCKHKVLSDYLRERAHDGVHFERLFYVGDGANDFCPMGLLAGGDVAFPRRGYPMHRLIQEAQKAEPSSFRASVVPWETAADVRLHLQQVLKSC

SMILES | inhibition
COc1ccc(CN(C)C(=O)c2cc(-c3ccc(C)cc3C)nc3ccccc23)c(OC)c1OC | 31.9% (inactive)
O=C(Nc1ccc([N+](=O)[O-])cc1)OCCc1ccccn1 | 17.9% (inactive)
CCOc1ccc(OCCSc2nc3ccccc3n2CC(=O)O)cc1 | 13.8% (inactive)
O=C(CSc1nnc(-c2cccnc2)n1Cc1ccco1)c1ccc(Cl)cc1 | 79.6% (active)
Cc1nnc(SCC(=O)Nc2ccc(S(=O)(=O)Nc3ccc(Cl)nn3)cc2)s1 | 7.5% (inactive)
Cc1ccc(-c2n[nH]c(=S)n2/N=C/c2cc3c(cc2[N+](=O)[O-])OCO3)cc1 | 99.7% (active)
Cc1ccc(N2CCN(c3ccc([N+](=O)[O-])cn3)CC2)c(C)c1 | 19.7% (inactive)
CCc1ccc(/C=N/NC(=O)c2nnn(-c3nonc3N)c2CN2CCc3ccccc32)cc1 | 23.3% (inactive)
COc1ccc(C)cc1-n1nnnc1SCC(=O)c1cc(C)n(Cc2ccco2)c1C | 90.1% (active)
CCc1cc(-c2n[nH]c(=S)n2CC(C)C)cs1 | -17% (inactive)
CN(Cc1c(F)cccc1Cl)S(=O)(=O)c1cccs1 | -15.8% (inactive)
CCOC(=O)Cc1csc(SCc2cc(=O)oc3cc(O)ccc23)n1 | -13.2% (inactive)
CCOC(=O)c1ccc(Nc2cc(C)nc3nc(C)nn23)cc1 | -1.2% (inactive)
CCCn1c(SCC(=O)N2CCc3ccccc32)nnc1-c1ccncc1 | 1.6% (inactive)
CC1CCN(C(=S)NC(=O)c2ccccc2Br)CC1 | 17.4% (inactive)
O=c1ccc(-c2ccc(S(=O)(=O)Nc3ccccc3)o2)n[nH]1 | 1% (inactive)
COc1cc(NC(=O)C2CC(c3ccccc3O)=NO2)c(OC)cc1Cl (centres undefined) | 24.3% (inactive)
C=CCn1c(-c2ccccc2OCC)n[nH]c1=S | -30.9% (inactive)
CCOC(=O)C1=C(CN2CCc3ccccc32)NC(=O)NC1c1ccc(Cl)cc1 (centres undefined) | 18.7% (inactive)
CC1CCN(C(=O)/C(=C\c2ccccc2F)NC(=O)c2ccccc2)CC1 | 18.7% (inactive)
COC(=O)C1=C(C)NC(=O)/C1=C/c1ccc(CNS(=O)(=O)c2ccc(C)cc2)o1 | 41.2% (inactive)
COC(=O)c1ccc(S(=O)(=O)N2CCc3ccccc3C2)cc1 | 44.4% (inactive)
O=C(NNC(=S)Nc1ccc(F)cc1)[C@H]1C[C@@H]1c1ccccc1 | 76.8% (active)
COC(=O)c1ccc(/C=C2/C(=O)Oc3ccccc32)cc1 | 32.5% (inactive)
Cc1cccc(C(=O)N2CCCN(C(=O)c3cccc(C)c3)CC2)c1 | 8.5% (inactive)

SMILES | inhibition
O=C(Cc1ccccc1)NNS(=O)(=O)c1ccc([N+](=O)[O-])cc1 | 6.7% (inactive)
Cc1cc(=O)[nH]c(S)c1C#N | 71.4% (active)
Cc1cccc(NS(=O)(=O)c2ccc(C(=O)NCC(C)(C)N3CCOCC3)cc2)c1C | 65.4% (active)
O=C(COc1ccc(Cl)cc1Cl)N/N=C/c1ccccn1 | 61% (active)
COc1cc(NC(=O)CN(C)S(=O)(=O)c2ccc3nc(C)sc3c2)cc(OC)c1 | -3% (inactive)
Oc1ccccc1CN1CCN(C(c2ccccc2)c2ccccc2)CC1 | 34.3% (inactive)
Fc1cccc(Cc2noc(CN3CCN(c4cnccn4)CC3)n2)c1 | 62.8% (active)
CCc1ccc(OCC2c3cc(OC)c(OC)cc3CCN2C(C)=O)cc1 (centres undefined) | 42% (inactive)
Cc1nc2sc(C(c3ccco3)N3CCOCC3)c(O)n2n1 (centres undefined) | -2.3% (inactive)
CC1CCN(CC(O)COc2ccc(C(=O)c3ccccc3)cc2)CC1 (centres undefined) | 8.5% (inactive)
O=C1C(=O)N(CCN2CCOCC2)C(c2cccc(Cl)c2)/C1=C(/O)c1ccc2c(c1)OCO2 (centres undefined) | 24% (inactive)
C/C(=N\NC(=O)c1ccc2ccccc2c1)c1cccnc1 | -19.7% (inactive)
CCOC(=O)C1=NN(c2ccc(Cl)cc2)/C(=C/C2=NCCc3cc(OC)c(OC)cc32)S1 | 63.1% (active)
COC(=O)c1cc(C(=O)NC(C)C2CC3CCC2C3)cc([N+](=O)[O-])c1 (centres undefined) | 26.5% (inactive)
CC(C)(CNC(=O)c1ccc(Cl)c(S(=O)(=O)N2CCc3ccccc3C2)c1)N1CCOCC1 | 38.5% (inactive)
O=C(O)c1[nH]c2ccccc2c1C(c1cccc(O)c1)c1c(C(=O)O)[nH]c2ccccc12 | 14.1% (inactive)
CC(C)C(C(=O)NCc1ccco1)N(CC1CCCO1)C(=O)CNS(=O)(=O)c1ccc(F)cc1 (centres undefined) | 46.2% (inactive)
Cc1ccccc1OCCC(=O)OCC(=O)NC(C)c1ccccc1 (centres undefined) | 64.7% (active)
Cc1ccc(C2Nc3cccc4cccc(c34)N2)cc1 | 13.8% (inactive)
COc1ccc(C(=O)CSc2nnc(COc3ccccc3)n2Cc2ccco2)cc1 | 91.7% (active)
NS(=O)(=O)c1ccc(NC(=O)COC(=O)c2ccc(Cl)nc2)cc1 | 8.4% (inactive)
O=C(CN1CCN(c2ccccc2)CC1)Nc1ccc(F)cc1 | 27% (inactive)
O=C(NCc1cccnc1)C12CC3CC(CC(C3)C1)C2 | 32.6% (inactive)
CC(C)CCNC(=O)c1ccc2c(Cl)c3c(nc2c1)CCC3 | 23.9% (inactive)
Cc1ccc(CNC(=O)C2(C(F)(F)F)C/C(=C\Cc3ccccc3)CCCO2)o1 (centres undefined) | -1.7% (inactive)

SMILES | inhibition
Cc1ccc(-n2c(C)cc(/C=N/Nc3ccc([N+](=O)[O-])cn3)c2C)c(C)c1 | 98.7% (active)
Cc1ccc(NC(=O)C2CC2c2ccccc2)cc1 (centres undefined) | 39.5% (inactive)
C[N+]1(CCNC(=O)/C=N/O)CCCCC1 | 91.1% (active)
CCCCNC(=O)CSc1nc2ccc(NC(=O)CSc3nnc(COc4ccccc4C)n3C)cc2s1 | 74.2% (active)
CC1=C/C(=N\OS(=O)(=O)c2ccccc2)C=CC1=O | -13.3% (inactive)
COc1ccc2[nH]c(C(=O)N3CCN(C)CC3)c(C)c2c1 | 18.7% (inactive)
COc1ccc(CCNC(=O)CN2C(=O)CCSc3ccccc32)c(OC)c1 | 6.9% (inactive)
CCn1cc(CN2CCC(n3nccc3NC(=O)CCCc3ccccc3)CC2)c(C)n1 | 29% (inactive)
Cc1nn(CC(=O)NCCc2ccccc2)c(=O)c2cc3occc3n12 | -36.2% (inactive)
CC(C)(C)c1ccc(SCCc2ccncc2)cc1 | 13.8% (inactive)
COc1ccc(-c2nnc(SC(=O)N3c4ccccc4Sc4ccccc43)o2)cc1 | 81.1% (active)
CCOc1ccc(/C=C2\SC(=S)N(NC(=O)c3ccncc3)C2=O)cc1OC | 23.7% (inactive)
O=C(c1ccc(S(=O)(=O)N2CCOCC2)cc1)N1CCN(c2ccccc2)CC1 | 7.1% (inactive)
CNC(=O)c1ccc(NC(=O)c2cccc(C(F)(F)F)c2)cc1 | 47.6% (inactive)
CCOc1cc(C(=S)N2CCOCC2)ccc1O | 96.3% (active)
Cc1cccc(NC(=O)c2sc3nc(N4CCOCC4)c4c(c3c2N)CCCC4)c1 | 21.8% (inactive)
Cc1ccc(OCCCC(=O)NC(C)c2ccccc2)c(C)c1 (centres undefined) | 48.4% (inactive)
CC(=O)Nc1ccc(N2C(=O)CC(Sc3nccc(C)n3)C2=O)cc1 (centres undefined) | 19.2% (inactive)
Cn1cc(CN2CCC(C(O)CCc3ccccc3)CC2)c(-c2ccccc2F)n1 (centres undefined) | 28.2% (inactive)
O=C(CN(C(=O)c1csnn1)c1ccc(Br)cc1)NC1CCCC1 | 26.9% (inactive)
Cc1onc(C(=O)NN)c1C(=O)N1CCN(C(c2ccccc2)c2ccccc2)CC1 | -25.8% (inactive)
Cc1cccc(NC(=O)c2sc3nc4c(c(-c5ccco5)c3c2N)CCC4)c1 | 67.5% (active)
CC(=O)OCCN(CCCn1c(-c2ccncc2)nc2ccccc21)c1nc(-c2ccc(C)cc2)cs1 | 20.2% (inactive)
Cc1cc(C)c(SCCc2ccncc2)c(C)c1 | 24.1% (inactive)
CCCCCN(C(=O)CCC(=O)OCC(=O)NCc1ccc(OC)cc1)c1c(N)n(CCCC)c(=O)[nH]c1=O | 36.6% (inactive)

SMILES | inhibition
CCOc1ccc(C(=O)COC(=O)c2ccc(-n3cnnn3)cc2)cc1 | 13.7% (inactive)
Cc1cc(Cl)c2oc(C(=O)N(C)C(C)c3ccccn3)c(C)c2c1 (centres undefined) | 18.5% (inactive)
COCCOC(=O)c1sc(=S)n(CCOC)c1N | 76.4% (active)
Cc1nonc1NC(=O)c1oc2ccccc2c1C | 24% (inactive)
OC(CNCCc1ccc(Cl)cc1Cl)COc1ccccc1 (centres undefined) | 46.3% (inactive)
Cc1ccc(S(=O)(=O)N2CCN(C(=O)N3CCOCC3)CC2)c(C)c1 | -7.3% (inactive)
Cc1cccc(C)c1NC(=O)C(Cl)C(=O)c1ccccc1 (centres undefined) | 20% (inactive)
O=C(O)CSCC(=O)Nc1cccc(C(F)(F)F)c1 | 61.5% (active)
CC(NC(=O)CSc1nc2c(cc1C#N)CN(C)CC2)c1ccccc1 (centres undefined) | 95.3% (active)
Cc1c(CCC(=O)N[C@@H](CC(C)C)C(=O)O)c(=O)oc2c(C)c3oc4c(c3cc12)CCCC4 | 31.6% (inactive)
CC(=O)c1cc(C#N)c(SCC(=O)Nc2nccs2)nc1C | 28.8% (inactive)
O=c1[nH]c(CSc2ncc(-c3ccc(F)cc3)n2Cc2ccco2)nc2ccccc12 | 67.4% (active)
CN(C(=O)CC1C(=O)NCCN1Cc1ccc2ccccc2c1)C1CCOCC1 (centres undefined) | 9% (inactive)
Cc1cc(N2CCN(S(=O)(=O)c3ccc(C)c(C)c3)CC2)c2ccccc2n1 | -5.3% (inactive)
CC(=O)Nc1ccc(NC(=O)c2sc3nc4c(c(-c5ccc(C)cc5)c3c2N)CCC4)cc1 | 14.1% (inactive)
Cc1ccc(S(=O)(=O)c2nnn3c2nc(N2CCN(c4ccccn4)CC2)c2ccccc23)cc1 | 14.6% (inactive)
O=C(Cn1c(NCCO)nc2ccccc21)c1ccc(Cl)cc1Cl | 23.3% (inactive)
O=C(Nc1cccc(NC(=O)N2CCN(c3ccccc3)CC2)c1)N1CCN(c2ccccc2)CC1 | 12.4% (inactive)
Cc1ccc(NC(=O)C2CCCN2C(=O)OCc2ccccc2)cc1C (centres undefined) | 22.6% (inactive)
O=C(CSc1nnc(-c2cccs2)n1-c1ccccc1)N1CCN(C(=O)c2ccco2)CC1 | 89.7% (active)
CC(=O)c1ccc(OCCN2CCOCC2)cc1 | -11.5% (inactive)
CCOc1ccc(C(C)=O)cc1CSc1nnc(-c2ccncc2)n1CCOC | -31.5% (inactive)
CCCCC(=O)Nc1ccccc1N1CCN(c2ccc(F)cc2)CC1 | -152% (inactive)
Nc1ccc(C(=O)Nc2ccccc2N)cc1 | 8.3% (inactive)
